Legend:
Type in all cases: functional
[1] = molecular target: Solute carrier family 2, facilitated glucose transporter member 1 (Homo sapiens) (UniProt P11166); test: ST_JUDE_LEISH: Cytotoxicity at 2uM final concentration against transgenic Leishmania Mexicana promastigotes LmGLUT1 that are glucose transport deficient and complemented with the human glucose transporter GLUT1. Activity is measured by DNA content using SYBR green in vitro
[2] = molecular target: Hexose transporter 1 (Plasmodium falciparum) (UniProt O97467); test: ST_JUDE_LEISH: Cytotoxicity at 2uM final concentration against transgenic Leishmania Mexicana promastigotes LmPfHT that are glucose transport deficient and complemented with the Plasmodium falciparum hexose transporter. Activity is measured by DNA content using SYBR green in vitro
[3] = molecular target: Glucose transporter (Leishmania mexicana) (UniProt O61059); test: ST_JUDE_LEISH: Cytotoxicity at 2uM final concentration against transgenic Leishmania Mexicana promastigotes LmGT2 that are glucose transport deficient and complemented with the L. Mexicana glucose transporter 2. Activity is measured by DNA content using SYBR green in vitro

Solute carrier family 2, facilitated glucose transporter member 1 (Homo sapiens), sequence (P11166 whole entry): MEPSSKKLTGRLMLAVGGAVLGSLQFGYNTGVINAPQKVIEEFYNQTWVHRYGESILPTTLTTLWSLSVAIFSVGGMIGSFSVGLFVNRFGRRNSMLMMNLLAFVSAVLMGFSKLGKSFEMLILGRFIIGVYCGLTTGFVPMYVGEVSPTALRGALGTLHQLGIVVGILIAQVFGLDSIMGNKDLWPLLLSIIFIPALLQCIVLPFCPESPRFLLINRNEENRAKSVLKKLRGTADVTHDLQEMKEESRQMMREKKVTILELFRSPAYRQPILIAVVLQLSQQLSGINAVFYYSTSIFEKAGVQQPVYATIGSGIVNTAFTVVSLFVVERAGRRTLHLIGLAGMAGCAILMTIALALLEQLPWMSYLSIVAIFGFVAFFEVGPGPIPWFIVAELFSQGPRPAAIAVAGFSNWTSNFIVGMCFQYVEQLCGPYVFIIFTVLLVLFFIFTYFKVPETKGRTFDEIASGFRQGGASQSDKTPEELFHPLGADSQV

Structure (SMILES): c1ccc2[nH]c(-c3ccc(-c4ccc(CN5CCC(N6CCCCC6)CC5)cc4)s3)nc2c1
- inhibition [1]: 0.72%
- inhibition [2]: -0.81%
- inhibition [3]: -1.09%

Structure (SMILES): Cc1cc(-c2ccc(CNCc3ccsc3)cc2)ccc1S(=O)(=O)NCCN1CCCC1
- inhibition [1]: 61.3%
- inhibition [2]: 21.9%
- inhibition [3]: -0.36%

Structure (SMILES): Cc1sc(N2CCCCC2)nc1C(=O)Nc1ccc(F)cc1C(F)(F)F
- inhibition [1]: 3.13%
- inhibition [2]: -1.54%
- inhibition [3]: 0.73%

Structure (SMILES): CC(=O)c1ccccc1C(=O)N1CCOc2ccc(C(O)C(c3ccccc3)c3ccccc3)cc2C1 (configuration not stated)
- inhibition [1]: 0.04%
- inhibition [2]: -1.21%
- inhibition [3]: -1.21%

From ChEMBL document CHEMBL3433997, “St. Jude Leishmania screening dataset” (2016)
